RORg inh: qHTS for inhibitors of ROR gamma transcriptional activity. Nuclear receptor ROR-gamma (Mus musculus), P51450. Drosophila S2 Gal4-RORgamma UAS-luciferase reporter, 20 h. Potency, µM (titrated, usually from 53.6 µM), hits mostly inhibitors. hit rate 5.4% among 310,000. AID 2551, 2010; further: nearly all actives have a fitted effect of over 60% in size
Target sequence (P51450 whole entry, looked up, the tested form may be a part): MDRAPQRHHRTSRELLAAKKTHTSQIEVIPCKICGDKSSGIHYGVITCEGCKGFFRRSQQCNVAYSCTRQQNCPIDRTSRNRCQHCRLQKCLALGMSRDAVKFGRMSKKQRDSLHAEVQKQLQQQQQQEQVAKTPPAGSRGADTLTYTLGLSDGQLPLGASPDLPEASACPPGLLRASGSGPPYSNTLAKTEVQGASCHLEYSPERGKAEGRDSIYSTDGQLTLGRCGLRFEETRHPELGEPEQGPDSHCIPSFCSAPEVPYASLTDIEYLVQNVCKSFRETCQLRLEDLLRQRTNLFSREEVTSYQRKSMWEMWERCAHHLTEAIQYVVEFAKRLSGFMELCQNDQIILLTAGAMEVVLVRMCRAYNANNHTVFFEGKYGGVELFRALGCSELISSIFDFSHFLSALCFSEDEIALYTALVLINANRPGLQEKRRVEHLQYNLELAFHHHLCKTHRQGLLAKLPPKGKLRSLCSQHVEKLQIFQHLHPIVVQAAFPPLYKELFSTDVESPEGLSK
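Using a luciferase readout, inhibitors were identified by reduced reporter activity in Drosophila cells coexpressing a copper-inducible Gal4–ROR gamma fusion and UAS-driven Photinus luciferase, incubated 20 hr after 700 uM copper sulfate.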
IL-1B inflam inh: qHTS for Inhibitors of Inflammasome Signaling: IL-1-beta AlphaLISA Primary Screen; THP-1 LPS/ATP IL-1B secretion, AlphaLISA, 16 h; active compounds read low; hit rate 4.7% among 360,000; activity change, % at 57.5 µM; in the data active means activity change below about -50%; inconclusive means mostly about -30% to -49%
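Secreted IL-1B measured by AlphaLISA bead assay after 16 h compound exposure of THP-1 cells; compounds (final up to 57.5 uM) added 1 h before LPS (250 ng/mL) and ATP (1.25 mM) stimulation; lower signal means less secretion.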
TDP1 cell noCPT: qHTS for Inhibitors of human tyrosyl-DNA phosphodiesterase 1 (TDP1): qHTS in cells in absence of CPT; DT40 Tdp1-/- hTDP1 cells, no CPT, ATP luminescence, 48 h; Potency, µM (highest dose often 46.2 µM), most hits filed as inhibitors; hit rate 15% among 420,000; AID 686978, 2013; further: nearly all actives have a fitted effect of over 55% in size
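Growth of hTDP1-complemented DT40 Tdp1-knockout cells is measured by ATP luminescence after at least 48 hr compound exposure at 37 °C, with DMSO substituting for the 20 nM CPT used in the parallel screen.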
ELG1 repair inh: qHTS screen for small molecules that inhibit ELG1-dependent DNA repair in human embryonic kidney (HEK293T) cells expressing luciferase-tagged ELG1; Potency, µM (titrated, usually from 46.1 µM), most hits filed as inhibitors; hit rate 2.3% among 330,000; HEK293T ELG1-luciferase reporter, luminescence, 16 h; DNA damage induced by 5-fluorouridine; further: nearly all actives have a fitted effect of over 55% in size
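Step one: seed 2,000 cells per well. Step two: pin-transfer compound or DMSO alongside 5-fluorouridine. Step three: incubate 16 hr, 37 °C, 5% CO2. Step four: add ONE-Glo, wait 30 min, read luminescence.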
VP16 counter: VP16 counterscreen qHTS for inhibitors of ROR gamma transcriptional activity; Drosophila S2 Gal4-VP16 UAS-luciferase, luminescence, 20 h; Potency, µM (highest dose often 53.6 µM), most hits filed as inhibitors; hit rate 3.5% among 310,000;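 further: Gal4-VP16 expression switched on by copper sulfate through the metallothionein promoter; nearly all actives have a fitted effect of over 50% in size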
DT40 TDP1 CPT: qHTS for Inhibitors of human tyrosyl-DNA phosphodiesterase 1 (TDP1): qHTS in cells in presence of CPT; Potency, µM (highest dose often 46.2 µM), hits mostly inhibitors; chicken DT40 Tdp1-/-;hTDP1 cells + 20 nM CPT, ATP luminescence, 48 h; hit rate 12% among 420,000; AID 686979, 2013; further: nearly all actives have a fitted effect of over 55% in size
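Cell growth measured by CellTiter-Glo luminescence after a minimum 48 h, 37 C compound exposure with 20 nM CPT in Tdp1-knockout DT40 cells stably expressing hTDP1, seeded 400/well; qHTS titration format.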
A number is an active result; i = inactive; ? = inconclusive; nt = not tested or not shown; [ ] = dose if it differs, or a comment. Sampled rows, rich in hits. Any-hit rate of the full collection: about 21%. Unless noted, the call rests on the fitted dose curve; in most records, active means well fitted curve in the direction sought with a large enough effect; inconclusive means small, poorly fitted or top-dose-only effect, or another doubt; inactive means no such curve, though single readings can be large; an effect the other way counts as inactive or inconclusive.

SMILES | RORg inh | IL-1B inflam inh | TDP1 cell noCPT | ELG1 repair inh | VP16 counter | DT40 TDP1 CPT
O=[N+]([O-])c1cccc(S(=O)(=O)NCc2ccncc2)c1 | i | i | 2.3µM | ? | 10µM | 2.3µM
Cc1ccc2nc(-c3ccncc3)cc(C(=O)NCCc3ccc(F)cc3)c2c1 | i | i | ? | i | i | ?
COc1ccc(-c2nc3c4ccccc4ccn3c2CN2CCOCC2)cc1OC | ? | ? | ? | ? | i | 14.6µM
COc1ccc(OCC(O)Cn2ccnc2C)cc1 (stereo not drawn) | i | i | i | i | i | i
COc1cccc(-c2ncc3ccccc3c2COC(=O)N(C)C)c1 | nt | i | 18µM | i | nt | 18µM
CCOc1c(Br)cc(C(=O)Nc2cccc(S(=O)(=O)N3CCOCC3)c2)cc1OC | nt | i | 23µM | nt | nt | ?
COc1ccc(-c2csc(NC(=O)CCS(=O)(=O)c3ccccc3)n2)c(OC)c1 | ? | -88 | 8.2µM | ? | i | ?
Cc1nn(-c2ccccc2C(=O)O)c(=O)c2ccccc12 | i | i | i | i | i | i
CC(=O)Nc1ccc(Nc2cc(C)nc3c(-c4ccccc4)c(C)nn23)cc1 | ? | i | ? | i | ? | ?
COc1ccc(Cn2ccc3nc(C)c(C(=O)Nc4ccc(OC)cc4)cc3c2=O)cc1 | nt | nt | i | nt | nt | i
CCCCNC(=S)N/N=C/c1ccc(C)s1 | 1µM | i | ? | ? | 2.5µM | ?
CCCOc1ccc(C2=NNC(c3cccs3)=Nc3ccc(OC)cc32)cc1 | i | i | i | 16µM | i | i
CC1CCC(C(C)C)C(OCC(O)CN2CCOCC2)C1 (stereo not drawn) | i | i | i | i | i | i
COc1cc(/C=N/n2c(-c3ccccc3)n[nH]c2=S)cc(OC)c1OC | i | i | ? | 4.11µM | i | i
Cc1cc2c(c(=O)o1)C1O[C@](CCCCN3C(=O)c4ccccc4C3=O)(Cc3cc(C#N)ccc31)O2 | i[10 µM] | nt | nt | nt | i[10 µM] | nt
CC(C)(C)CC(=O)NC(=S)NCc1ccccc1 | 1.12µM | i | i | i | 8.91µM | ?
CN(C)C(=O)CNc1ccn2nc(-c3cccc(OCCN4CCOCC4)c3)cc2n1 | nt | i | i | nt | nt | i
CCc1ccc2nc(N(CCN(C)C)C(=O)/C=C/c3cccs3)sc2c1 | i | -81.0 | ? | i | ? | ?
CCN1CCOC(=O)C1CC(=O)Nc1ccc(Br)cc1 (stereo not drawn) | nt | nt | ? | nt | nt | 23.1µM
COc1ccc2oc(C(=O)OCC(=O)NC3CCCCC3)c(C)c2c1 | nt | i | i | i | nt | i
COc1ccc(C(=O)NCC(=O)OCC(=O)Nc2ccc(C)c(S(=O)(=O)N(C)C)c2)cc1OC | i | i | i | i | i | i
CCOC(=O)C1(CCCc2ccccc2)CCN(Cc2cn(CC)nc2C)CC1 | i | -76.5 | ? | i | i | ?
O=C1N[C@H](Cc2ccccc2)COC(=O)[C@H](Cc2ccc(F)cc2)CC/C=C/C[C@@H]1CC(=O)N(CCO)Cc1ccccc1 | nt | -55 | ? | 21µM | nt | 10µM
COc1cccc(Nc2nnc(-c3cc4ccc(O)cc4oc3=O)s2)c1 | nt | nt | 23µM | nt | nt | ?
Cc1ccc(NC(=S)NC2CCCCC2)cc1S(=O)(=O)N(C)C | 12.6µM | i | ? | ? | ? | ?
SMILES | RORg inh | IL-1B inflam inh | TDP1 cell noCPT | ELG1 repair inh | VP16 counter | DT40 TDP1 CPT
CCOC(=O)OCC1OC(c2ccccc2)C=CC1Oc1ccc2oc(=O)cc(C)c2c1 (stereo not drawn) | i[10 µM] | nt | nt | nt | i[10 µM] | nt
CCCC[C@@H]1C[C@H]1[C@@H](NC(=O)c1cccs1)c1ccc(C(F)(F)F)cc1 | nt | i | 21µM | nt | nt | ?
COc1ccc(NC(=O)Nc2ccc3nccnc3c2)cc1 | i | i | 21µM | ? | i | 26µM
Oc1ccc(-c2n[nH]c(=S)n2Cc2ccco2)cc1 | i | i | i | i | i | i
CCN(CC)CCOC(=O)c1ccc(N)cc1Cl | nt | nt | i | nt | nt | i
CC(=O)c1ccsc1B(O)O | i | nt | i | nt | i | i
CCCCCCCCN1C(=O)[C@H](CC(=O)NCc2cccc3ccccc23)C[C@@]2(C(=O)OCC)CCC=C12 | nt | ? | 21µM | nt | nt | ?
CCCC[C@@H]1C[C@H]1[C@@H](NC(=O)c1cccs1)c1ccc(Cl)cc1 | ? | i | 15µM | ? | i | 29µM
O=S(=O)(Nc1cccc(C(F)(F)F)c1)c1cccnc1 | i | i | i | i | i | i
CC(NC(=O)c1ccccc1F)c1nnc(SCC(=O)NC2CCCC2)n1C (stereo not drawn) | i | i | i | i | i | i
CC(C)C(=O)N1CCN(c2ccc(NC(=O)c3ccc([N+](=O)[O-])o3)cc2Cl)CC1 | ? | -105.0 | 2.06µM | i | i[10 µM] | 1.16µM
COc1ccc(S(=O)(=O)N(CC(=O)NCc2ccc(C)cc2)c2ccc(Cl)cc2)cc1 | nt | nt | i | nt | nt | i
CCCC(C)(C)C(=O)N1CCC1(C)C(=O)Nc1ccc2c(c1)OCCO2 (stereo not drawn) | nt | i | ? | nt | nt | ?
Cc1ccc(-c2ccc(=O)n(CC(=O)Nc3ccc(F)c(Cl)c3)n2)cc1C | nt | nt | i | nt | nt | i
Cc1ccn2c(=O)cc(COc3ccc(NC(=O)c4ccccc4F)cc3)nc2c1 | nt | nt | i | nt | nt | i
COc1cccc(C2N(Cc3ccccc3)C(=O)C2(F)F)c1OC (stereo not drawn) | i | i | i | i | i | i
CC(=O)Nc1ccc(NS(=O)(=O)c2ccc(-c3cnc(C4CC4)o3)cc2)cc1 | i | i | i | i | i | i
CCOC(=O)CN1C(=O)/C(=C/c2ccc(Cl)cc2)Oc2ccccc21 | i | i | i | i | i | i
C[C@H](CO)N1C[C@H](C)[C@@H](CN(C)S(=O)(=O)c2ccc(F)cc2)Oc2ccc(NC(=O)CCN3CCOCC3)cc2C1=O | nt | i | i | i | nt | i
Cc1csc2nc(COC(=O)CNC(=O)c3ccccc3)cc(=O)n12 | nt | nt | i | nt | nt | i
Cc1ccc(NC(=O)C2(C)CCN2C(=O)Cc2ccccc2)cc1C (stereo not drawn) | nt | i | 16.4µM | nt | nt | ?
COc1ccc(CCC(=O)O)c(C(CC(=O)O)C(=O)O)c1OS(=O)(=O)c1ccc(C)cc1 (stereo not drawn) | nt | i | i | nt | nt | i
Cc1ccc(N(CC(=O)NC(C)(C)C)C(=O)CS(=O)CC(=O)Nc2ccc3c(c2)OCO3)cc1 (stereo not drawn) | i | i | i | i | i | i

Screens (PubChem BioAssay)
